Source: ChEMBL document CHEMBL3988442, “University of Dundee, Small-Polar-MMV Screening Library” (2021)

The compounds below were run against Shiga toxin 2 (Escherichia coli O157:H7) (UniProt P09385+P09386) (assay: E. coli 0.157:H7 Shiga Toxin SOP - stx2 screening assay). Conditions: 30 µM.
Format: functional
Design: scale not given: direction of the effect not stated beside the values

Row | SMILES | Percent Effect
1 | COc1cc(C(=O)N2CCC(c3n[nH]c(C4CC4)n3)CC2)ccc1C | 3.06%
2 | CCOCC(=O)NC1(c2cccc(Br)c2)CC1 | -5.68%
3 | CN(C)CCN1CCCC12CCN(C(=O)c1cccn1C)CC2 | -0.241%
4 | CN(CCC(F)(F)F)C(=O)C1CCCN1C(=O)OC(C)(C)C (stereo not given) | -21.4%
5 | Cc1cnn(CC2CN(Cc3nc(N)c4ccccc4n3)CCO2)c1 (stereo not given) | 20.2%
6 | Cc1nnc2n1CCN(Cc1ncc(-c3ccc(Cl)cc3)o1)C2 | 25.1%
7 | CC(C)N1CCO[C@H]2CN(C(=O)c3ccoc3)C[C@H]21 | -1.73%
8 | CN(C)C(=O)CN1CCCCC1c1nc(N)ncc1-c1ccccc1 (stereo not given) | 1.46%
9 | Cc1nccc(CN2CCC(c3nnsc3S(C)(=O)=O)CC2)n1 | 5.72%
10 | Cc1cccc2[nH]c(C3CCN(C(=O)c4ccnn4C)CC3)nc12 | -69.6%
11 | Cc1nn(C)c(Cl)c1CNCc1cccnc1N1CCOCC1 | 4.19%
12 | c1ncn(Cc2cnc3n2CCN(Cc2ccsc2)CC3)n1 | -2.1%
13 | CCOC(=O)[C@]12CCCN(Cc3nccs3)C[C@H]1CN(C(C)=O)C2 | -5.93%
14 | Cn1ncc2c(=O)[nH]c(CN3CCCC3c3cccs3)nc21 (stereo not given) | 3.97%
15 | c1ccc(-n2ccc(CN3CCCC3Cn3cccn3)n2)cc1 (stereo not given) | -19.3%
16 | Cn1cnnc1C1CCCN(C(=O)NCc2cc[nH]n2)C1 (stereo not given) | 12.3%
17 | CN(Cc1nnc2n1CCC2)C(=O)NCCc1ccc2c(c1)OCO2 | 19.1%
18 | COc1ccc(OCCCNC(=O)NCc2csc(C)n2)cc1 | -17%
19 | O=C(NCCC1=CCCCC1)C1CCCN(c2ccc3nncn3n2)C1 (stereo not given) | -5.94%
20 | CC(NC(=O)c1cccs1)C(=O)NCc1ccccc1CN1CCCC1 (stereo not given) | -31.6%

Row | SMILES | Percent Effect
21 | CC(C)Oc1ncccc1CNC(=O)C1CCCN(C(=O)C2CC2)C1 (stereo not given) | 33.3%
22 | CNC(=O)N1C[C@H]2CC[C@@]3(N=C(c4ccccc4)NC3=O)[C@H]2C1 | -20.9%
23 | CCC1=N[C@@]2(CC[C@@H]3CN(C(=O)NCC(C)C)C[C@@H]32)C(=O)N1CC(C)C | -9.55%
24 | O=C(CCn1cccn1)N1C[C@@H]2CC[C@H](C1)N(Cc1ccccn1)C2=O | 3.51%
25 | CN(CC(=O)NCc1ccccn1)CC1CCCN1c1cccnn1 (stereo not given) | -17.5%
26 | O=C(c1cnccn1)N1CCN2C[C@H](OCc3ccccn3)C[C@H]2C1 | -7.9%
27 | Cc1nn(C)c(N2CCOCC2)c1CNCc1nccs1 | 28.1%
28 | COC(=O)c1ccc(S(=O)(=O)NCc2cccnc2N(C)C)cc1 | 12%
29 | Cc1ccc(CNCc2ccc(-n3nc(C)cc3C)nc2)cc1 | 22.8%
30 | O=C(c1cccnc1)N1CCCC(c2cc(C(F)F)n3ncnc3n2)C1 (stereo not given) | 8.99%
31 | Cc1ccc(CNC2CCCc3c2cnn3C)s1 (stereo not given) | 1.56%
32 | CCOCC(O)CN1CCN(C(=O)c2ccc(OC)cc2F)CC1 (stereo not given) | -5.15%
33 | Cc1ccc([C@@H]2CN(C(=O)c3csc(C)n3)C[C@H]2NC(=O)C2CC2)cc1 | 15.2%
34 | COCCN1CC[C@@H]2O[C@@H](COCC(=O)N3CCCC3)CC[C@@H]21 | -8.7%
35 | O=C(O)c1csc(S(=O)(=O)Nc2cccc(OC(F)F)c2)c1 | -13.1%
36 | CCn1cnnc1C1CCN(C(=O)COc2ccccc2)CC1 | -10%
37 | CC(C)c1ccc(O)c(C(=O)N2CCN(Cc3cscn3)CC2)c1 | -7.95%
38 | COc1c(CNCCNC(=O)c2ccc(C)cc2)c(C)nn1C | -32.3%
39 | Cc1ccc(C(=O)N2C[C@@H](OCC3CCOCC3)[C@H]3OCCC[C@H]32)o1 | -15.3%
40 | COCCN(C)C[C@@H]1CN(C(=O)c2ccoc2)C[C@@H]1CO | 15.1%
